Screening results: PubChem BioAssay, Johns Hopkins Ion Channel Center
Rows were chosen to be rich in hits. Some 3.5% of all compounds tested hit in one or more screens of this group.
Kir21 block = blocks the mouse Kir2.1 inward-rectifier potassium channel. actives 0.85% (n = 310,000). B-score at 10 µM. HEK293-Kir2.1, FluxOR thallium flux fluorescence; active compounds read low. P35561;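 active means fluorescence ratio B-score at or below minus 3 SD of library scores, with starting-brightness B-score within 2 SD, cut at about -4.2 in these data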;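 further: channel flux triggered by added potassium and thallium sulfate stimulus; B-score of peak minus minimum fluorescence over baseline after thallium stimulus; more negative B-score means stronger Kir2.1 block with less thallium influx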
ANO1 activ = activates or potentiates the mouse TMEM16A chloride channel; Q8BHY3; HEK293 TMEM16A/YFP-H148Q/I152L, iodide quench fluorescence; active compounds read low; B-score at 10 µM; actives 0.3% (n = 340,000); AID 623877;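 active means fluorescence-ratio B-score plate-corrected deviation score at least 3 library SD below zero, with starting fluorescence score within 5 deviations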;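 further: channel opened by trigger with iodide after compound preincubation; score built on the fluorescence ratio of max minus min over baseline; more negative score means more quench and so TMEM16A activation or potentiation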
ANO1 block = blocks the mouse calcium-activated chloride channel TMEM16A. HEK293 TMEM16A/YFP iodide influx fluorescence, ionomycin. normalized B-score (activity score, 25-100; higher = stronger inhibition) at 10 µM. actives 1.2% (n = 310,000). AID 588511;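 active means ratio plate-corrected score three or more library SD toward inhibition, starting fluorescence score within five deviations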;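 further: score derived from kinetic fluorescence span divided by baseline fluorescence per well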
KCNK3 block = human KCNK3 channel inhibition, primary screen; B-score at 10 µM; O14649; CHO-KCNK3 thallium flux, FluxOR fluorescence; active compounds read low; actives 0.84% (n = 340,000);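 active means B-score under library mean minus 4 SD, starting fluorescence ratio at most library mean plus 5 SD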;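 further: more negative B-score means stronger inhibition of thallium flux through KCNK3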
KCNK9 block = human KCNK9 channel inhibition; Q9NPC2; HEK293 KCNK9, FluxOR thallium flux fluorescence; active compounds read low; B-score at 10 µM; actives 1.2% (n = 310,000);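 active means ratio B-score over 3 SD below the library mean, with starting fluorescence within 5 SD of its mean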;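 further: negative B-score means less thallium flux so channel inhibition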
KCNK9 block conf = human KCNK9 inhibitor confirmation; inhibition, % at 10 µM; actives 43% (n = 4,900); HEK293 KCNK9 cells, FluxOR thallium flux fluorescence; AID 492992; shares compounds with KCNK9 block;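 active means thallium signal inhibited by more than 5 SD of the compound-free buffer control wells, on both duplicate plates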
Kir2-1 spec = selectivity of KCNK9 modulators against mouse Kir2.1; inhibition, % at 10 µM; actives 4% (n = 4,900); shares compounds with KCNK9 block; Kir2.1 cells, FluxOR thallium flux fluorescence;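 active means thallium signal drop more than 5 SD beyond the mean of the no-compound control wells, seen in both duplicate plates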;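 further: signal is fluorescence rise after thallium addition divided by baseline fluorescence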
KCNK9 uninduced = second counter-screen for KCNK9 modulators: effect in non-induced cells; shares compounds with KCNK9 block; non-induced KCNK9-HEK293, FluxOR thallium flux; inhibition, % at 10 µM; actives 40% (n = 4,900);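 active means thallium signal drop beyond 5 SD of the untreated control mean, on both duplicate plates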
TMEM16A reconf = reconfirmed blocker of mouse TMEM16A calcium-activated chloride channel | shares compounds with ANO1 block | HEK293 TMEM16A/YFP-H148Q, iodide quench fluorescence; ionomycin added to raise cell calcium | inhibition, % at 10 µM | actives 39% (n = 2,300) | AID 652189;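 active means mean duplicate percent inhibition, scaled so buffer wells are 0 and the reference blocker 100, over three buffer SD above buffer mean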
TMEM16A Ca cntr = counter-screen for TMEM16A inhibitors: effect on calcium mobilization; shares compounds with ANO1 block; TMEM16A/YFP HEK293, Fluo4 calcium mobilization; calcium response (% of ionomycin), % at 10 µM; actives 2% (n = 2,300); AID 652231;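 active means duplicate-averaged calcium signal over 20% of the ionomycin maximum, relative to buffer baseline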;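 further: each well's signal is peak minus trough fluorescence divided by its pre-addition baseline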
YFP-HEK293 quench = parental YFP-HEK293 iodide quench counter-screen activity | shares compounds with ANO1 block | ionomycin | YFP ratio F(max-min)/F0 at 10 µM | 2,300 tested, under 10 active | AID 652233;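 active means yellow fluorescent protein signal ratio exceeding the buffer control mean by over 5 SD of those controls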;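 further: ratio is mean of duplicate wells from kinetic YFP trace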
ClC-1 rat inh = selectivity of TMEM16A inhibitors: inhibition of rat ClC-1 chloride channel | shares compounds with ANO1 block | CHO ClC-1-YFP, iodide influx fluorescence quench; iodide control reads 0, buffer control 100 | ratio percent, % at 10 µM | 2,300 tested, under 10 active | AID 652236;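 active means duplicate-mean ratio percent above the mean of iodide-only control wells, which defines zero, plus 5 of their SD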;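 further: higher percent means stronger block of ClC-1 iodide influx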
Target sequence (P35524 whole entry, looked up): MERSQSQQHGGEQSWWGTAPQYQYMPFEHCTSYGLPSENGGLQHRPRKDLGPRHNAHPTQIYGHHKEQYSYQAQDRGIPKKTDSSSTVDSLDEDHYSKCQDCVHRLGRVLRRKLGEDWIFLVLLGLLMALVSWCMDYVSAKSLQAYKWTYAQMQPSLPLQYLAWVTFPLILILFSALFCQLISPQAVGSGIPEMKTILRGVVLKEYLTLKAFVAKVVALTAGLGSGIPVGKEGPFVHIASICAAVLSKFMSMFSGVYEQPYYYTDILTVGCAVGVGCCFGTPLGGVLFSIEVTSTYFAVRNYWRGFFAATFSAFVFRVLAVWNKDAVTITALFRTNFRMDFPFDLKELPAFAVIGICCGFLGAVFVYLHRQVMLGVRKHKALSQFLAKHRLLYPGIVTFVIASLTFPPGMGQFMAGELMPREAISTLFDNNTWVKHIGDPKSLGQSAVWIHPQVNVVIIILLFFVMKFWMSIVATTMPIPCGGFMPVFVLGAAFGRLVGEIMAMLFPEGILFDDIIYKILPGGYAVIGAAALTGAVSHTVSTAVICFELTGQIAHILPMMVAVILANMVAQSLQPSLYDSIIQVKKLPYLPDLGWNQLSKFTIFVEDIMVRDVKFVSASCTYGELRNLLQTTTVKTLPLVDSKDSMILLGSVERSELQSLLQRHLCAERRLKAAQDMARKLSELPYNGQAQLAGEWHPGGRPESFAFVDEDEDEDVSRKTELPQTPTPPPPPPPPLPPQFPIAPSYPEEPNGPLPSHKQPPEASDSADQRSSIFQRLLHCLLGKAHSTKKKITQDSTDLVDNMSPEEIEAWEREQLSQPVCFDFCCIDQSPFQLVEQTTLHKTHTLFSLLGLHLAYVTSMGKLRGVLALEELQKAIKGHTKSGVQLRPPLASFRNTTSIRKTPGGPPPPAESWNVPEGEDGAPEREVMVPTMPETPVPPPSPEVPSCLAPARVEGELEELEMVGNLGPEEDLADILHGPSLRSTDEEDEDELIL
Each line names hits and unclear results; the compound was inactive in the other large screens (follow-up assays come after a bar, where shown).

COc1ccc(-c2noc(COc3ccc(C)c(C)c3)n2)cc1OC	none | KCNK9 block conf inactive | Kir2-1 spec inactive | KCNK9 uninduced inactive
Cc1ccc(OCCn2c(=S)[nH]c3ccccc32)c(C(C)C)c1	ANO1 block 25 | KCNK9 block conf inactive | Kir2-1 spec 42% | KCNK9 uninduced inactive | TMEM16A reconf inactive | TMEM16A Ca cntr inactive | YFP-HEK293 quench inactive | ClC-1 rat inh inactive
COc1cccc2c1-c1c(C(=O)O)cccc1C2=O	none | KCNK9 block conf inactive | Kir2-1 spec inactive | KCNK9 uninduced inactive
Cc1ccccc1Nc1nc(NCc2ccco2)c2ccccc2n1	Kir21 block -13, ANO1 block 25, KCNK3 block -14, KCNK9 block -12 | KCNK9 block conf 54% | Kir2-1 spec 85% | KCNK9 uninduced 40% | TMEM16A reconf 32% | TMEM16A Ca cntr inactive | YFP-HEK293 quench inactive | ClC-1 rat inh inactive
O=C(Oc1ccccc1)c1ccccc1OS(=O)(=O)c1ccccc1	ANO1 block 100, KCNK9 block -9.48 | KCNK9 block conf 44.0% | Kir2-1 spec inactive | KCNK9 uninduced 34.5% | TMEM16A reconf inactive | TMEM16A Ca cntr inactive | YFP-HEK293 quench inactive | ClC-1 rat inh inactive
CC1(C)C(C=C(Cl)Cl)C1C(=O)N/N=C/c1ccccc1F (stereo not drawn)	ANO1 block 25, KCNK9 block -9.55 | KCNK9 block conf inactive | Kir2-1 spec inactive | KCNK9 uninduced 27.0% | TMEM16A reconf inactive | TMEM16A Ca cntr inactive | YFP-HEK293 quench inactive | ClC-1 rat inh inactive
COc1cccc(C(=O)NC(C)c2ccc(-c3ccccc3)cc2)c1OC (stereo not drawn)	ANO1 block 25 | KCNK9 block conf inactive | Kir2-1 spec inactive | KCNK9 uninduced inactive | TMEM16A reconf 24% | TMEM16A Ca cntr inactive | YFP-HEK293 quench inactive | ClC-1 rat inh inactive
Cc1ccc(N2CCN(S(=O)(=O)c3ccc(Cl)s3)CC2C)cc1 (stereo not drawn)	ANO1 block 25 | KCNK9 block conf inactive | Kir2-1 spec inactive | KCNK9 uninduced inactive | TMEM16A reconf inactive | TMEM16A Ca cntr inactive | YFP-HEK293 quench inactive | ClC-1 rat inh inactive
CCCN(CC(=O)Nc1ccccc1C)C(=O)c1ccc(NC2CC2)c([N+](=O)[O-])c1	none
Cc1cccc(OCCn2c(=S)[nH]c3ccccc32)c1	none
COc1ccc(C2=NCC(CSc3nnc(-c4ccc5c(c4)OCO5)o3)S2)cc1 (stereo not drawn)	ANO1 block 100 | KCNK9 block conf inactive | Kir2-1 spec inactive | KCNK9 uninduced inactive | TMEM16A reconf inactive | TMEM16A Ca cntr inactive | YFP-HEK293 quench inactive | ClC-1 rat inh inactive
CCCCOC(=O)c1ccc(NC(=O)c2ccccc2OC)cc1	ANO1 block 100, KCNK9 block -9.2 | KCNK9 block conf 74% | Kir2-1 spec inactive | KCNK9 uninduced 32% | TMEM16A reconf 36% | TMEM16A Ca cntr inactive | YFP-HEK293 quench inactive | ClC-1 rat inh inactive
CCc1ccc2nc(SCC(=O)NCC3CCCO3)c(C#N)cc2c1 (stereo not drawn)	none | KCNK9 block conf inactive | Kir2-1 spec inactive | KCNK9 uninduced inactive
CC(=O)c1ccc(C(=O)N2CCc3c([nH]c4ccccc34)C2c2ccccn2)s1 (stereo not drawn)	none
COc1cccc(C(=O)NC(C)c2cccc3ccccc23)c1OC (stereo not drawn)	none
